Test results reported in PubChem BioAssay (NCI).
This is part of a sample that, as a whole, favours compounds with a hit. Of some 83,000 tested, about 20% had one in any assay.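 Single-dose data. Exposure time 48 hours. Values below 10 considered active.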 Values without a mark were called inactive. Calls of active or inactive are those of the source.

What was measured:
Experiment in all cases: NCI-60 one-dose screen, 48 h (100 = growth as untreated, 0 = no growth, -100 = all killed)
[1] = tested on: HCT-15 colon; conditions: 10 µM unless noted
[2] = tested on: HT29 colon; conditions: 10 µM unless noted
[3] = tested on: SNB-75 CNS; conditions: 10 µM unless noted
[4] = tested on: SNB-19 CNS; conditions: 10 µM unless noted
[5] = tested on: U251 CNS; conditions: 10 µM unless noted
[6] = tested on: PC-3 prostate; conditions: 10 µM unless noted
[7] = tested on: SK-MEL-5 melanoma; conditions: 10 µM unless noted
[8] = tested on: UACC-62 melanoma; conditions: 10 µM unless noted
[9] = tested on: LOX IMVI melanoma; conditions: 10 µM unless noted
[10] = tested on: SK-MEL-28 melanoma; conditions: 10 µM unless noted
[11] = tested on: SK-MEL-2 melanoma; conditions: 10 µM unless noted
[12] = tested on: EKVX NSCLC; conditions: 10 µM unless noted
[13] = tested on: SN12C renal; conditions: 10 µM unless noted
[14] = tested on: UO-31 renal; conditions: 10 µM unless noted
[15] = tested on: TK-10 renal; conditions: 10 µM unless noted
[16] = tested on: A498 renal; conditions: 10 µM unless noted
[17] = tested on: CCRF-CEM leukemia; conditions: 10 µM unless noted
[18] = tested on: MOLT-4 leukemia; conditions: 10 µM unless noted
[19] = tested on: ACHN renal; conditions: 10 µM unless noted
[20] = tested on: CAKI-1 renal; conditions: 10 µM

Compound | growth [1] | growth [2] | growth [3] | growth [4] | growth [5] | growth [6] | growth [7] | growth [8] | growth [9] | growth [10] | growth [11] | growth [12] | growth [13] | growth [14] | growth [15] [%] | growth [16] | growth [17] | growth [18] | growth [19] | growth [20]
CCN(CC)CCC(C(=O)O)(c1ccccc1)c1ccccc1 | 103% | 94.9% | 86.8% | 104% | 109% | 103% | 104% | 97.9% | 95.7% | 109% | 112% | 96.1% | 103% | 89.1% | 97.9 | 102% | 96.6% | 89.4% |  | 
CCCCCCCCCCCCCCCCNc1ccccc1 | 103% | 87.1% | 107% | 108% | 86.2% | 82% | 104% | 98.8% | 101% | 113% | 90% | 106% | 70.7% | 57.9% | 90.9 | 114% | 44.4% | 43.1% |  | 
Fc1ccc(/C=N/n2c(-c3cc(Cl)cc(Cl)c3Cl)nn(CNc3ccc(Cl)nn3)c2=S)cc1 | 110% | 103% | 99.4% | 101% | 90% | 86.7% | 102% | 86.7% | 96.8% | 108% | 98.1% | 104% | 102% | 89.4% | 103 | 105% | -70.4% (active) | 75.1% |  | 
CCCCOc1nc2ccc(Cl)cc2cc1/C=C/C(=O)/C=C/c1ccc(Cl)cc1 | 81.9% | 25.2% | 86.4% | 93.9% | 35.3% | 57.5% | 49.4% | 67.5% | 24.1% | 81.9% | 101% | 83.7% | 92.1% | 66.9% |  | 92.4% | 76.2% | 71.5% | 81.5% | 98.1%
Cl[C@@H]1CCO[C@H](c2cc3ccccc3c3ccccc23)C1 | 96.9% | 98.8% | 103% | 91.7% | 90.6% | 92.8% | 93% | 85.2% | 97.6% | 104% | 101% | 90.8% | 95.4% | 89.2% | 92.8 | 77.2% | 85.9% | 98% |  | 
COc1cc(-c2nc(SCC(=O)Nc3ccc(C(C)=O)cc3)[nH]c(=O)c2C#N)cc(OC)c1OC | 40.2% | 6.82% (active) | 38.3% | 58.2% | 16% | 18% | 15.2% | 36% | 18.5% | 57.8% | 35.9% | 33.8% | 29.5% | 49.3% |  | 18.5% | -11.9% (active) | 3.84% (active) | 41.6% | 61.5%
CC(C)CNCC(O)COc1ccc(C(C)(C)c2ccc(OCC(O)CNCC(C)C)cc2)cc1 (configuration not stated) | 20.1% | -8.67% (active) | 63.9% | 51.7% | -5.63% (active) | 47.4% | -95% (active) | -65.2% (active) | -79.9% (active) | -60.5% (active) | -6.06% (active) | 69.4% | 67.5% | -32.2% (active) | 66.6 | 59.8% | 0.812% (active) | -35.8% (active) |  | 
Cc1nc(N)nc(SCc2ccccc2)c1Br | 102% | 92.8% | 87.3% | 99.3% | 85.4% | 83.8% | 88.4% | 75.8% | 95.7% | 106% | 89.9% | 85.7% | 91.6% | 54.7% | 112 | 63.4% | 82.4% | 63.7% |  | 
CCOC(=O)c1noc2c1CCc1cn(Cc3cc(OC)cc(OC)c3)cc1-2 | 96.4% | 75.4% | 95.8% | 113% | 110% | 92.8% | 101% | 103% | 95.5% | 105% | 92.1% | 98.1% | 107% | 84% | 81.7 | 107% | 102% | 79.5% |  | 
CCCCCCCCCCCCCCCC(=O)NS(=O)(=O)OC[C@H]1O[C@@H](n2cnc3c(N)ncnc32)[C@H](O)[C@@H]1O | -8.55% (active) | -17.1% (active) | -41.6% (active) | -53.7% (active) | -87.5% (active) | -52.4% (active) | -88.8% (active) | -48.9% (active) | -64.8% (active) | -59.7% (active) | -24.7% (active) | -8.18% (active) | -12.9% (active) | -69.8% (active) |  | -95.6% (active) | 5.11% (active) | -4.18% (active) | -18.6% (active) | -61.4% (active)
CCNc1ncnc2n[nH]nc12 | 98.4% | 100% | 94.8% | 96.4% | 95.3% | 82.3% | 98.7% | 99.3% | 102% | 107% | 104% | 94.7% | 102% | 98.4% | 91.9 | 102% | 87.5% | 100% |  | 
COc1ccc(NC(=O)Nc2ccc(-c3ccc(OC)c(OC)c3)nc2C)cc1 | 91.8% | 68.8% | 47.5% | 71.5% | 22.1% | 81.4% | 23% | 59.9% | 88.8% | 86.8% | 79.6% | 91.1% | 64.4% | 81.7% | 60.4 | 71.9% | 97.2% | 85.6% |  | 
CCn1cc(C(=O)O)c(=O)c2cc(F)c(N3CCN(CC(=O)Nc4ccc(C(C)=O)cc4)CC3)cc21 | 104% | 100% | 87.3% | 99% | 99.6% | 96.4% | 100% | 95.9% | 96.1% | 105% | 92.8% | 103% | 98.9% | 93.6% | 89.3 | 95.5% | 98.7% | 97.6% |  | 
Cc1c(F)cccc1NC(=O)c1sc2nc3c(cc2c1N)CCCCC3 | 28.5% | 15.6% | 76.2% | 53.9% | 56.3% | 70.7% | 39.2% | 27% | 50.4% | 68.7% | 40.7% | 64.7% | 84.6% | 72.7% | 85.3 | 33.7% | 23.6% | 30.7% |  | 
CCN(CC)CCNc1ccc([N+](=O)[O-])c2sc3cc(Cl)ccc3c(=O)c12 | 48.5% | 34.7% | 1.48% (active) | 42.2% | 40.4% | 48.5% | 61.7% | 30.9% | 19.1% | -47.5% (active) | 82.1% | 78.9% | -19.3% (active) | -79.5% (active) | 66.9 | 73.5% | 12.9% | 29% |  | 
Nc1ncnc2c1ccn2-c1cccc(NC(=O)c2cccc(C(F)(F)F)c2)c1 | 41.7% | 58.4% | 67% | 88.4% | 44.9% | 51.7% | 41.1% | 77.3% | 62.2% | 85.1% | 80.6% | 66.6% | 88.4% | 86.4% |  | 82.9% | 51.3% | 52.3% | 64.1% | 69.7%
